Laboratory results taken from PubChem BioAssay AID504834 (National Center for Advancing Translational Sciences (NCATS), 2011).
Hit rate of the full screen: of about 320,000 compounds, about 22,000 (6.9%) were called active. Another 27% or so got no clear call; they are omitted. The entries come from a sample that favours actives as a whole. Unmarked numbers belong to inactive results. Calls come from the whole dose curve; as a rule, active = well fitted inhibition curve with a large enough effect; inconclusive = small, poorly fitted or top-dose-only effect, or another doubt; inactive = no such curve, though single readings can be large or run the other way.

Experiment: Primary qHTS for delayed death inhibitors of the malarial parasite plastid, 96 hour incubation
Conditions: P. falciparum luciferase reporter growth; series mostly up to 28.7 µM; activity change, negative = inhibition: at the top concentration
Procedure, shortened: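 Readout is luminescence from an integrated firefly luciferase in P. falciparum. Red cells, 2% hematocrit and 0.05% parasitemia final, were cultured with compound through two parasite generations (96 hours) at 37 C, 5% CO2.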
% is set by controls: 0 for no effect and ±100 for the full control effect; potency is the fitted concentration of half-maximal effect.

Row | Structure (SMILES) | activity change, negative = inhibition | Potency
1 | Cc1ccc(N2C(=O)CC(N3CCSCC3)C2=O)c(C)c1 (stereo not given) | 32.4% | –
2 | O=C(COc1ccccc1Cl)Nc1ccccc1C(=O)NC1CC1 | -25% | –
3 | COc1ccc(CNC(=O)C2CCN(C(=O)c3ccccc3)CC2)cc1 | 3.36% | –
4 | Cc1ccc(C(=O)N2CCCC2)c(F)c1F | 43.2% | –
5 | O=C(COc1ccccc1)N1CCN=C1SCc1cccc(F)c1 | 8.33% | –
6 | CC1(C)C(C=C(Cl)Cl)C1C(=O)N(Cc1ccc(Cl)cc1)C1CCS(=O)(=O)C1 (stereo not given) | – | 11.7 µM (active)
7 | O=C(C1CC1)N1CCN=C1SCc1ccc(Cl)cc1 | 7.45% | –
8 | Cc1ccccc1NC(=O)C(C)OC(=O)CCC(=O)N(CC(C)C)c1c(N)n(CC(C)C)c(=O)[nH]c1=O (stereo not given) | 4.86% | –
9 | O=C(NC1CCCC1)C(c1ccco1)N(C(=O)c1csnn1)c1ccccc1 (stereo not given) | -28.5% | –
10 | COc1cccc(OCc2nnc3n2N=C(c2ccccc2)C(CC(=O)O)S3)c1 (stereo not given) | -2.01% | –
11 | Cc1cc(C)cc(NC(=O)N2CCCCCCC2)c1 | -12.7% | –
12 | O=C(CNC(=O)c1ccccc1F)c1ccc(Br)cc1 | 68.4% | –
13 | CCOC(=O)c1sc(NC(=O)CSc2ncccn2)c(C#N)c1C | -21.8% | –
14 | Cc1cc(Br)ccc1NC(=O)CN(C)C(=O)CN1C(=O)NC2(CCCC2)C1=O | 14.6% | –
15 | O=C(c1cc2ccccc2s1)N1CCN(c2ccccn2)CC1 | -15.5% | –
16 | COc1cc(OC)c(C(=O)OCC(=O)N2CC(=O)Nc3ccccc32)cc1OC | 0% | –
17 | O=[N+]([O-])c1ccc(N2CCSCC2)cc1O | 23.3% | –
18 | CCOC(=O)c1sc(NC(=O)CCN2CCOCC2)c(C(=O)OCC)c1C | 22.1% | –
19 | CC(=O)Nc1ccc(C(=O)C(Cc2ccccc2)N(C)C)cc1 (stereo not given) | 2.69% | –
20 | Cc1csc(NC(=O)CSc2ccc(-c3ccc(F)cc3)nn2)n1 | -36.6% [at 1.15 µM] | –
21 | CN(C)c1ccc(C2Nc3ccccc3C(=O)N2NS(=O)(=O)c2ccccc2)cc1 (stereo not given) | 7.21% | –
22 | CCn1nc(C(=O)Nc2ccc(N3CCOCC3)cc2)c2ccccc2c1=O | -1.95% | –

Row | Structure (SMILES) | activity change, negative = inhibition | Potency
23 | COc1ccc(C(=O)NC2CC2)cc1OC1CCN(C/C=C/c2ccccc2)CC1 | – | 11.7 µM (active)
24 | CCc1ccc(NC(=O)NC(C)c2ccc3c(c2)OCO3)cc1 (stereo not given) | 10.4% | –
25 | O=C(COC(=O)Cc1ccccc1F)NNC(=O)c1ccc(Cl)cc1 | 59.7% | –
26 | O=C(CCCCCn1c(=S)[nH]c2ccsc2c1=O)NC1CCCCC1 | – | 13.1 µM (active)
27 | COc1ccc(Cl)cc1NC(=O)CN(C)C(=O)c1ccc2n[nH]nc2c1 | 16.7% | –
28 | CCOC(=O)c1cc2n(c1C)-c1ccccc1C2=O | – | 9.28 µM (active)
29 | CCOC(=O)c1cc2n(c1N)-c1ccccc1C2=O | -2.58% | –
30 | O=C(CN1C(=O)COc2ccccc21)Nc1ccc(F)cc1 | – | 1.47 µM (active)
31 | Cc1cccc(NC(=O)C2CCCN(C(=O)Nc3ccc(F)cc3)C2)c1C (stereo not given) | 33.5% | –
32 | O=C1c2ccccc2C(=O)C1c1ccccc1F | -0.389% | –
33 | CC(C)(C)NC(=O)NC(=O)COC(=O)C1c2ccccc2Oc2ccccc21 | 16.9% | –
34 | CCCCn1nc(C(=O)Nc2cccc(C(=O)NC3CC3)c2)c2ccccc2c1=O | – | 11.7 µM (active)
35 | COc1ccc(CCNC(=O)CN(C)S(=O)(=O)c2ccc3nc(C)sc3c2)cc1OC | 4.32% | –
36 | CCCc1nc2c(c(=O)c3ccccc3n2C)c(=O)n1-c1cc(C)cc(C)c1 | – | 5.86 µM (active)
37 | CC(=O)Nc1ccc(S(=O)(=O)Nc2nc(-c3ccc(C(C)(C)C)cc3)cs2)cc1 | – | 1.65 µM (active)
38 | COc1ccc(NC(=O)c2cc([N+](=O)[O-])ccc2NC(=O)CNC2CCCCC2C)c(OC)c1 (stereo not given) | 34.8% | –
39 | CCOc1cc(/C=C2\C(=N)N3N=C(C)SC3=NC2=O)ccc1OCCOc1ccccc1 | 5.34% | –
40 | CCOc1ccc(S(=O)(=O)NCCCn2ccnc2)cc1NC(C)=O | – | 13.1 µM (active)
41 | Cc1ccccc1CSCC(=O)NC(=O)NC(C)(C)C | – | 10.4 µM (active)
42 | COCCn1c(SCC(=O)Nc2cc(OC)ccc2OC)nc2c(c1=O)SC(C)C2 (stereo not given) | -29.5% | –
43 | O=C(NCc1ccncc1)c1ccc(NS(=O)(=O)c2cccc([N+](=O)[O-])c2)cc1 | -1.86% | –
44 | COc1ccc(C(=O)NCCSc2ccccc2C)cc1 | – | 3.29 µM (active)

Row | Structure (SMILES) | activity change, negative = inhibition | Potency
45 | O=C(CNC(=O)c1ccc(Br)o1)Nc1ccccc1 | – | 13.1 µM (active)
46 | O=C1CN(C(=O)COC(=O)c2cnc(Cl)c(Cl)c2)c2ccccc2N1 | -23.4% | –
47 | CCOC(=O)c1ccccc1CN1C(=O)c2ccccc2S1(=O)=O | -21.7% | –
48 | COc1cccc(NC(=O)CN(C)C(=O)CSCc2nc3scc(-c4cccs4)c3c(=O)[nH]2)c1 | 28.3% | –
49 | CCn1c(Cc2ccccc2)nnc1SCc1nc2ccccc2c(=O)[nH]1 | 9.46% | –
50 | O=c1o[nH]c(-c2ccccc2)c1N=Nc1c(F)cccc1Cl | 43% | –
51 | CC(C)NC(=O)CSc1nnc(COc2ccccc2Cl)o1 | -6.92% | –
52 | CC1CN(c2nc(-c3ccccc3)nnc2-c2ccccc2)CC(C)O1 (stereo not given) | – | 0.828 µM (active)
53 | CCOc1cc(C)c(S(=O)(=O)NCc2ccccn2)cc1C | -29.9% | –
54 | CC(=O)N1CCN(C(=O)C2(NC(=O)Nc3ccc(C)cc3)CCCCC2)CC1 | 363% | –
55 | CC1Cc2nc(SCC(=O)Nc3ccccc3F)n(C)c(=O)c2S1 (stereo not given) | 27.8% | –
56 | COc1ccc(NC(=O)NNC(=O)COc2cc(C)c(Cl)c(C)c2)c(OC)c1 | 15.4% | –
57 | CCOc1ccc2nc(N3CCCN(C(=O)Nc4ccccc4C)CC3)c(C#N)cc2c1 | – | 13.1 µM (active)
58 | O=C(COc1ccc2c(c1)CCC2)N1CCN(c2ccc(F)cc2)CC1 | -14.1% | –
59 | COC(=O)c1cc(CNC(=O)CC(C)c2ccccc2)ccc1OC (stereo not given) | 2.52% | –
60 | Cc1sc2c(c1C)c(=O)n(-c1ccccc1)c(=O)n2CC(=O)NCC1CCCO1 (stereo not given) | 48.7% | –
61 | CC(NC(=O)CCCC1CCCCC1)c1ccc(S(N)(=O)=O)cc1 (stereo not given) | -2.5% | –
62 | Cc1ccc(Nc2ncnc3c2cnn3C)c(C)c1 | -14.4% | –
63 | COCCn1c(SCc2nc3cc(OC)c(OC)cc3c(=O)[nH]2)nnc1-c1ccncc1 | 40.9% | –
64 | CC(=O)Nc1ccc(S(=O)(=O)NCC2CCC(C(=O)NCCc3ccccc3)CC2)cc1 (stereo not given) | 17.5% | –
65 | O=C(CCc1nc2sc3c(c2c(=O)[nH]1)CCCC3)NCC(=O)Nc1ccccc1Br | 13.4% | –
